Hits are enriched below; roughly 2.9% of the tested compounds scored in any of these assays.
CRFR2-BP ag – CRF-BP/CRF-R2 complex agonism. 350,000 compounds, 0.46% hits. HEK293 CRF-R2/CRF-BP, calcium dye fluorescence (FLIPR); percent of saturating CRF peptide response. activation, % at 13.2 µM. AID 588473;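 active = activation of at least 50%, plus an integration ratio under a set limit after plate pattern correction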;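 also: plate controls were neutral control wells without compound for no effect and CRF at EC100 for full effect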
MEKK2mut PB1 HTS – signal of MEK5 binding to mutant human MEKK2 PB1 domain. bead flow cytometry, Alexa488-MEK5 binding to MEKK2 mutant. percent response, % at 10 µM. 290,000 compounds, 0.35% hits. AID 1530; in the data active = percent response above about 24%, passing the limit was not always enough
CRFR2-BP antag – CRF-BP/CRF-R2 complex antagonism | HEK293 CRF-R2/CRF-BP, CRF-induced calcium fluorescence | 350,000 compounds, 0.59% hits | AID 588475 | inhibition, % at 11.8 µM;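 active = inhibition of the ligand-induced calcium signal above about 50% at the single tested concentration, limit read from the data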
MEKK2 WT-MEK5 – raises or lowers MEK5 binding to wildtype human MEKK2 PB1 domain; AID 1531; 290,000 compounds, 1.1% hits; Q9Y2U5; binding response (% of control), % at 10 µM; bead flow cytometry, Alexa488-MEK5 binding to MEKK2 WT; actives lie on both sides; in the data active = binding response below about 67% or above about 130%
MEKK3 PB1 HTS – MEKK3-MEK5 PB1 interaction, increase or decrease; Q99759; bead-based flow cytometry, Alexa488-MEK5 binding to MEKK3; actives lie on both sides; 0 = blocked by unlabeled MEK5, 100 = vehicle; binding response (% of control), % at 10 µM; 290,000 compounds, 1.4% hits;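 active = binding response more than 3 SD above or below the average of its plate-row segment, actives on both sides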;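 also: Alexa488 bead fluorescence after subtracting the streptavidin-only scavenger bead signal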
Target sequence (Q99759 whole entry, looked up): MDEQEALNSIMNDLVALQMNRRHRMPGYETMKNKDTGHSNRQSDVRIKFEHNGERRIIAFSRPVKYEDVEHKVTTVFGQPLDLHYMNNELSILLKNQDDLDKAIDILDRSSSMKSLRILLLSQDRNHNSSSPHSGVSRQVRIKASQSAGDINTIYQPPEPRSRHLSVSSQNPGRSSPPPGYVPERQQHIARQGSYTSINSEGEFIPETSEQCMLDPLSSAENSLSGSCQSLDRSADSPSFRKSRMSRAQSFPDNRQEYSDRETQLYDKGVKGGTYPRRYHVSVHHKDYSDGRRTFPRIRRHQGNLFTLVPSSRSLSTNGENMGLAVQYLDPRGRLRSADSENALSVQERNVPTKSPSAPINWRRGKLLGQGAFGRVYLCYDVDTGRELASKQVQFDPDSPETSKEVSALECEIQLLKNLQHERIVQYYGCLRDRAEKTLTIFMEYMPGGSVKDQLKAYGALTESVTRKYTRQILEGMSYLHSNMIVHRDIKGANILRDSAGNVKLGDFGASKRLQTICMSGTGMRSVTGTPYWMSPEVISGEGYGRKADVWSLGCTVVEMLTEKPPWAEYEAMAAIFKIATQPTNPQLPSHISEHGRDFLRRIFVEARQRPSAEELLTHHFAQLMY
ABCB6 inh MLPCN – human ABCB6 transporter inhibition | Q9NP58 | K562-ABCB6 porphyrin accumulation, flow cytometry, 1 h; hits give low values | fluorescence ratio to DMSO, % at 10 µM | 360,000 compounds, 0.19% hits;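 active = fluorescence ratio to DMSO below 75%, the collection mean minus 3 SD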;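 also: signal is porphyrin accumulated inside mitochondria; 100% equals median channel fluorescence of DMSO control wells; lower ratio means ABCB6 inhibition with less porphyrin fluorescence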
ABCB6 inh CP1 – blocks the human ABCB6 transporter; shares compounds with ABCB6 inh MLPCN; K562-ABCB6 porphyrin accumulation, flow cytometry, 1 h; hits give low values; ratio response (% of DMSO), % at 10 µM; 700 tested, under 10 active; AID 602430;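 active = repeat-averaged ratio response below 75% of DMSO, the collection mean minus 3 SD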;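 also: median porphyrin fluorescence at 575 nm with 488 nm excitation from mitochondria; lower ratio means less porphyrin signal so ABCB6 inhibition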
K562 vector FC – effect in K562 cells lacking ABCB6, counter-screen; shares compounds with ABCB6 inh MLPCN; K562 empty-vector cells, flow cytometry fluorescence, 1 h; percent response (fluorescence), % at 100 µM; 25 tested, under 10 active; AID 624484;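 active = compounds whose half-maximal effective concentration is below 100 µM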
An asterisk follows results filed as active; nt = no result given.

SMILES | CRFR2-BP ag | MEKK2mut PB1 HTS | CRFR2-BP antag | MEKK2 WT-MEK5 | MEKK3 PB1 HTS | ABCB6 inh MLPCN | ABCB6 inh CP1 | others
Cc1ccc(-c2csc3ncnc(N4CCN(S(=O)(=O)c5cccs5)CC4)c23)cc1 | 1.6 | nt | -5.6 | nt | nt | 74.0* | 97.0
CCOC(=O)c1cc2c(N)c(C(=O)c3cc(C#N)c(SC)nc3C)sc2nc1C | 7.5 | -7.0 | -50.7 | 89.0 | 95.0 | 72.0* | 104.0
COc1ccc2nc(SCC(=O)Nc3c(C)cccc3C)[nH]c2c1 | -2.0 | 2.0 | 2.2 | 100.0 | 98.0 | 74.0* | 98.0
CNC(=O)c1c[nH]n2c(=O)c(Cc3ccccc3F)c(C)nc12 | -1.7 | 6.0 | 4.4 | 112.0 | 112.0 | 107.0 | 116.0
O=C(NCCCn1ccnc1)c1ccc(Cl)s1 | -1.1 | 8.0 | 5.5 | 106.0 | 102.0 | 87.0 | nt
COC(=O)c1ccc(NC(=O)c2nc(S(=O)(=O)Cc3cccc(C)c3)ncc2Cl)cc1 | -1.0 | -1.0 | 52.5* | 101.0 | 100.0 | 41.0* | 91.0
CCCc1ccc2oc(C(=O)N(C)Cc3cnccn3)c(C)c2c1 | -1.6 | 8.0 | 8.8 | 97.0 | 98.0 | 96.0 | nt
CC(=O)c1cccc(NC(=S)NC(=O)Cc2ccccc2)c1 | 0.4 | -2.0 | -19.8 | 96.0 | 101.0 | 100.0 | nt
CC(=O)Nc1ccc(NC(=O)c2nc(S(=O)(=O)Cc3cccc(C)c3)ncc2Cl)cc1 | -0.9 | 1.0 | 72.8* | 108.0 | 103.0 | 67.0* | nt | K562 vector FC=224.4
CN(C(=O)C1CCCC1)C1CCS(=O)(=O)C1 (stereo not given) | 2.6 | nt | -10.4 | nt | nt | 71.0* | 99.0
N#Cc1ccsc1NC(=O)COC(=O)c1ccc(NC(N)=O)cc1 | -0.3 | -1.0 | -10.6 | 95.0 | 94.0 | 74.0* | 98.0
CN1CCN(C(=O)CCc2nnc3ccc(N4CCC5(CC4)OCCO5)nn23)CC1 | -0.3 | 3.0 | -3.1 | 99.0 | 100.0 | 97.0 | 100.0
Cc1nn(Cc2c(F)c(F)c(F)c(F)c2F)c(C)c1NC(=O)c1c(-c2ccccc2)nn(-c2ccccc2)c1C | 5.0 | 6.0 | -1.2 | 99.0 | 95.0 | 38.0* | 98.0
Cc1ccc(/C=N/Nc2cn[nH]c(=O)n2)o1 | -0.4 | -9.0 | 0.5 | 97.0 | 106.0 | 98.0 | nt
Cc1ccc(N2C(=O)C3C4CCC(O4)C3C2=O)c(OC(F)F)c1 (stereo not given) | 0.7 | nt | -0.8 | nt | nt | 100.0 | nt
COc1ccccc1C(C(C(=O)c1ccccc1)N1CCOCC1)N1CCOCC1 (stereo not given) | 2.5 | nt | 5.2 | nt | nt | 98.0 | nt
N#Cc1cccc(NC(=O)N2CCC(c3nc4c(nnn4Cc4cccc(Cl)c4)c(=O)[nH]3)CC2)c1 | 0.5 | 4.0 | -4.1 | 106.0 | 102.0 | 90.0 | 98.0
O=[N+]([O-])c1ccc(OCCn2cncn2)cc1 | 0.0 | -1.0 | 8.5 | 101.0 | 100.0 | 63.0* | 100.0
O=S(=O)(/N=C(/Nc1cccc2ccccc12)c1ccc(F)cc1)c1ccccc1 | 1.3 | 0.0 | -5.7 | 98.0 | 102.0 | 96.0 | nt
Cc1ccc(CN2C(=O)CCC2C(=O)NCC2CCCO2)cc1 (stereo not given) | 1.0 | 2.0 | 2.6 | 100.0 | 98.0 | 112.0 | nt
COc1cccc(CN2CCNC(=O)C2CC(=O)NCc2cn3ccccc3n2)c1OC (stereo not given) | -1.1 | -1.0 | -4.6 | 101.0 | 103.0 | 73.0* | 97.0
O=C(NCC(c1ccco1)N1CCCC1)c1ccc(S(=O)(=O)Nc2ccc(F)cc2)cc1 (stereo not given) | 23.2 | nt | -16.7 | nt | nt | 99.0 | nt
COc1ccccc1-c1cc2nc(NCCOc3ccccc3)ccn2n1 | nt | nt | nt | nt | nt | 61.0* | 104.0
COc1ccc(C(=O)NCCc2cnc[nH]2)cc1OC | 1.1 | 4.0 | -5.7 | 104.0 | 97.0 | 93.0 | nt
O=C(CCc1nnc2ccc(N3CCC4(CC3)OCCO4)nn12)N1CCCCC1 | 0.2 | 2.0 | -1.6 | 95.0 | 97.0 | 97.0 | 96.0
SMILES | CRFR2-BP ag | MEKK2mut PB1 HTS | CRFR2-BP antag | MEKK2 WT-MEK5 | MEKK3 PB1 HTS | ABCB6 inh MLPCN | ABCB6 inh CP1 | others
CSc1ccc(Cl)c(C(=O)N(C)CC(=O)Nc2ccc(N3CCOCC3)cc2)c1 | -1.1 | nt | 4.9 | nt | nt | 104.0 | nt
O=C(NCc1n[nH]c(=S)n1-c1cccc(Cl)c1)c1ccc(S(=O)(=O)N2CCCC2)cc1 | 1.2 | 1.0 | -1.2 | 97.0 | 99.0 | 33.0* | 104.0
CCOc1ccc(OCc2ccc(C(=O)N3N=C(C(F)F)CC3(O)C(F)F)o2)cc1 (stereo not given) | 1.8 | 2.0 | 18.7 | 94.0 | 98.0 | 66.0* | 98.0
O=C(CN1CCN(C(=O)CCC(=O)N2CCC(c3ccccc3)=N2)CC1)Nc1ccc(F)cc1 | -0.9 | nt | -2.9 | nt | nt | 90.0 | nt
CCCc1nnc(NC(=O)c2nc(S(=O)(=O)Cc3ccc(C)cc3)ncc2Cl)s1 | 0.4 | 0.0 | 48.2 | 95.0 | 96.0 | 91.0 | nt | K562 vector FC=260.7
O=C(Cc1cccs1)N1CCC(c2nc3c(nnn3Cc3ccccc3Cl)c(=O)[nH]2)CC1 | -1.0 | 2.0 | 5.9 | 93.0 | 98.0 | 64.0* | 100.0
Cc1ccc(CC(=O)OC(C)C(=O)NC2CCCCC2C)cc1C (stereo not given) | 0.6 | nt | 1.6 | nt | nt | 99.0 | nt
CCCCCCC(=O)N1CCC(c2nc3c(nnn3Cc3ccccc3Cl)c(=O)[nH]2)CC1 | 1.5 | 1.0 | -32.6 | 94.0 | 100.0 | 93.0 | 101.0
CCCS(=O)(=O)NC(=O)C1(C)CCN(C(=O)c2ccc(C(F)(F)F)cc2)C1 (stereo not given) | nt | nt | nt | nt | nt | 70.0* | 101.0
COc1cccc(C(=O)C2CCCN(Cc3cccn3-c3ccccn3)C2)c1 (stereo not given) | -0.5 | 7.0 | -6.6 | 105.0 | 102.0 | 102.0 | nt
O=C(CCCCCNc1nc(=S)[nH]c2ccccc12)N1CCN(c2ccccn2)CC1 | nt | 3.0 | nt | 106.0 | 100.0 | 74.0* | 100.0
CCOC(=O)CSCC(=O)N1N=C(c2cccs2)CC1c1ccc(F)cc1 (stereo not given) | -0.8 | 7.0 | -33.3 | 109.0 | 107.0 | 97.0 | nt
C=CCNc1nc2c(c(=O)[nH]c(=O)n2C)n1CC(O)COc1ccc2ccccc2c1 (stereo not given) | -1.5 | -3.0 | -0.6 | 98.0 | 96.0 | 96.0 | nt
Cc1nc(N2CCN(Cc3ccc4c(c3)OCO4)CC2)nc2c1C(=O)CC(c1ccco1)C2 (stereo not given) | -0.3 | -10.0 | -2.0 | 98.0 | 97.0 | 73.0* | 198.0
COc1cc(/C=C2\SC(=S)N(NS(=O)(=O)c3ccccc3)C2=O)cc(OC)c1OC | -0.3 | -1.0 | 27.3 | 101.0 | 102.0 | 106.0 | nt
CCCc1cc(C(=O)OCC(=O)NCCc2ccccc2)sc1C | -0.3 | nt | 0.3 | nt | nt | 78.0 | nt
Cc1ccc(NC(=O)CCc2nnc3ccc(N4CCC5(CC4)OCCO5)nn23)nc1 | 0.0 | -9.0 | -12.6 | 102.0 | 100.0 | 104.0 | nt
